# Measured values as given in PubChem BioAssay (Tox21).
# Where “and” joins values, the source holds several entries; their conditions need not be identical. Equal entries are not always repeated. More than one record can exist for a structure, and the calls need not agree. Values without a mark were called inactive. Entries that show only a call come without a potency. Calls of active or inactive are those of the source. Calls come from the whole dose curve; as a rule, active = well fitted activation curve with a large enough effect in the signal ratio in the repeat runs (not every such curve was filed as active); inconclusive = weak or mixed curves, or effect the other way; inactive = no such curve, though single readings can be large or run the other way; the % refers to the signal ratio.
# Target: Glucocorticoid receptor (Homo sapiens) (UniProt P04150)
# Test: qHTS assay to identify small molecule agonists of the glucocorticoid receptor (GR) signaling pathway (AID 720691)
# Details: GR-bla HeLa, beta-lactamase reporter ratio, 18 h; activation: at 62.4 µM (top of the series)
# From the text: U.S. Tox21 Program National Center for Advancing Translational Sciences [NCATS] NIH Chemical Genomics Center [NCGC] U.S. Environmental Protection Agency [EPA] National Institutes of Environmental Health Sciences [NIEHS] National Toxicology Program [NTP] U.S. Food and Drug Administration [FDA] Tox21 Assay Overview: The Glucocorticoid receptor (GR) is one of the members of the nuclear receptor family of ligand-dependent transcription factors. GR plays a critical role in carbohydrate, protein and lipid metabolisms and programmed cell death. CellSensor GR-bla HeLa cell line (Invitrogen) contains a beta-lactamase reporter gene under the control of the glucocorticoid response element stably integrated into HeLa cells, a cervical cancer cell line that expresses glucocorticoid receptor. The activation of the reporter gene under culture conditions can be detected by fluorescence intensity. This cell line has been used to screen the Tox21 10K compound library and to identify the compounds that activate the GR signaling.
# Tox21 Assay Protocol Summary: The GR-bla HeLa cells were dispensed at 1500 cells/6 ul/well in 1536-well black wall/clear bottom plates using a Multidrop Combi (ThermoFisher Scientific, Waltham, MA) dispenser. After the assay plates were incubated at a 37 C/5% CO2 incubator for 4 hours, 23 nL of compounds dissolved in DMSO, positive controls or DMSO only was transferred to the assay plate by a pintool station (Kalypsys, San Diego, CA). The plates were incubated at 37 C for 18 hours. After 1 uL of LiveBLAzerTM B/G FRET substrate was added using a Flying Reagent Dispenser (Aurora Discovery, San Diego, CA), the plates were incubated at room temperature for 2 hours, and fluorescence intensity was measured by an Envision plate reader (PerkinElmer, Shelton, CT).
# Potency is the fitted concentration of half-maximal effect.
# Sequence of Glucocorticoid receptor (Homo sapiens) (P04150 whole entry, looked up): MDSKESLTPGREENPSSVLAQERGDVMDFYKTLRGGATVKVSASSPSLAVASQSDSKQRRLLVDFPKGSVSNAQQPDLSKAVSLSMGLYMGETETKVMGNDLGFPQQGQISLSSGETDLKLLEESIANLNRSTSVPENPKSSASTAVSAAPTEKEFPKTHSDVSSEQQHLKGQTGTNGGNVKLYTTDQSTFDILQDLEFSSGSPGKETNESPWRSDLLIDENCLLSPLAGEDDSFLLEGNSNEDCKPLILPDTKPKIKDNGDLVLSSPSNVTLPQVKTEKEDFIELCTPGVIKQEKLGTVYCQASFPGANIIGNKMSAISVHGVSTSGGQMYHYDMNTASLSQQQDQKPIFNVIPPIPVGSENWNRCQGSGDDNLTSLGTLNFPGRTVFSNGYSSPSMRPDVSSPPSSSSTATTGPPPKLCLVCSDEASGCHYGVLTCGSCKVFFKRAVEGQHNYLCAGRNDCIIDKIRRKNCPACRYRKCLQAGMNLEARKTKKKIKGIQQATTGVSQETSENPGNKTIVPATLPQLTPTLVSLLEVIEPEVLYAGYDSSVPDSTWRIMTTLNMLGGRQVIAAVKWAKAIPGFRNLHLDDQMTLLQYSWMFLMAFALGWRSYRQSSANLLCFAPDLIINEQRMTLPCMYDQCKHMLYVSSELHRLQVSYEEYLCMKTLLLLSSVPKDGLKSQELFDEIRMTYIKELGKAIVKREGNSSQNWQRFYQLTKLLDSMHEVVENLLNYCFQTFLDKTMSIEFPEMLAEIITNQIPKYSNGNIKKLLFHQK
SMILES,Potency,activation
CC1=C(C)S(=O)(=O)CCS1(=O)=O,inactive,–
CCCCCCOCCO,inactive,–
Nc1ccccc1[N+](=O)[O-],inactive,–
O=C(OCCOCCOC(=O)c1ccccc1)c1ccccc1,inactive,–
CC1CCC2CC1C2(C)C (stereo not given),inactive,–
Cc1cnc(C(=O)NCCc2ccc(S(=O)(=O)NC(=O)NC3CCCCC3)cc2)cn1,inactive,–
CCCCCCCCCCCCOCCO,inactive,–
Nc1cc([N+](=O)[O-])ccc1O,inactive,–
CN(C)CCC(c1ccccc1)c1ccccn1 (stereo not given),inactive,–
CCCCC(CC)COC(=O)C(C#N)=C(c1ccccc1)c1ccccc1 (stereo not given),inactive,–
O=C(O)c1ccc2c(c1)C(=O)OC2=O,inactive,–
CCCCCC1=CCCC1=O,inactive,–
CN(C)CCOCCN(C)C,inactive,–
COCCCOc1ccnc(CS(=O)c2nc3ccccc3[nH]2)c1C (stereo not given),–,16.4% [inconclusive] (active)
C=C(C)C(=O)OCCOCCOCCOC(=O)C(=C)C,inactive,–
CC(C)(N)CO,inactive,–
CC(=O)Nc1ccccc1,inactive,–
CC(=O)OCC(=O)[C@@]12N=C(C)O[C@@H]1C[C@H]1[C@@H]3CCC4=CC(=O)C=C[C@]4(C)[C@H]3[C@@H](O)C[C@@]12C,425 nM (active) and 155 nM (active),–
c1ccc2c(c1)ccc1ccccc12,inactive,–
O=C(O)c1ccccc1C(c1ccc(O)cc1)c1ccc(O)cc1,inactive,–

SMILES,Potency,activation
Cc1ccc(S(N)(=O)=O)cc1,inactive,–
O=P(OC(CCl)CCl)(OC(CCl)CCl)OC(CCl)CCl,inactive,–
CCCCC(CC)CO (stereo not given),inactive,–
O=C(O)CCCC[C@@H]1SC[C@@H]2NC(=O)N[C@@H]21,inactive,–
CC(C)(C)[C@@H](O)[C@@H](Cc1ccc(Cl)cc1)n1cncn1,inactive,–
Oc1cccc2ccccc12,inactive,–
c1ccc(OCCOc2ccccc2)cc1,inactive,–
c1ccc2scnc2c1,inactive,–
CCCCCCCCC/C=C/CC1CC(=O)OC1=O (stereo not given),inactive,–
NNc1nncc2ccccc12,inactive,–
N[C@@H](Cc1cc(I)c(Oc2cc(I)c(O)c(I)c2)c(I)c1)C(=O)O,inactive,–
C[Si](O[Si](C)(C)C)O[Si](C)(C)C,inactive,–
O=C(O)c1cc(O)c(O)c(O)c1,inactive,–
OCCOCCOCCO,inactive,–
O=C(CC(C(=O)OC1CCCCC1)S(=O)(=O)O)OC1CCCCC1 (stereo not given),inactive,–
CCCCN(CCCC)CCCC,inactive,–
O=C(O)CC(C(=O)O)C(CC(=O)O)C(=O)O (stereo not given),inactive,–
CCc1ccc(CCOc2ccc(CC3SC(=O)NC3=O)cc2)nc1 (stereo not given),inactive,–
O=[N+]([O-])c1ccc(/C=C/c2ccc([N+](=O)[O-])cc2S(=O)(=O)O)c(S(=O)(=O)O)c1,inactive,–

# Same assay, conditions: GR-bla HeLa, beta-lactamase reporter ratio, 18 h; at 62.4 µM (top of the series)
row,SMILES,activation [%]
1,COCCCOc1ccnc(CS(=O)c2nc3ccccc3[nH]2)c1C (stereo not given),-5.49
